Laboratory results published in the supplement of paper PMC10849652.
Of roughly 8,800 targets only a part is listed; those with a hit were picked by preference. About 0.5% of all pairs of compound and target were hits.

What was measured:
Assay in all cases: log2 fold change, soluble protein after heating vs DMSO (PISA); higher = thermal stabilisation; K562 lysate, 10 uM; active = over 0.2 and 3.5 SD of the protein, either way, in both replicates (recomputed)
[1] = compound: Cc1cn(-c2cc(NC(=O)c3ccc(C)c(Nc4nccc(-c5cccnc5)n4)c3)cc(C(F)(F)F)c2)cn1 [nilotinib]
Method in brief: (§1)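 Quantification was by TMTpro 16plex LC-MS/MS with equalised channel sums, applied to the supernatant after 21,000xg for 90 min. Samples were crude K562 extract at 1 mg/mL protein in PBS pH 7.4 with 1 mM MgCl2, treated with 10 μM compound for 30 min, heated for 3 min across 48°C-58°C, pooled and brought to 0.5% NP-40 at 4°C. Values are log-two fold changes in thermal stability relative to solvent controls, from duplicates.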

[2] = compound: Cc1nc(Nc2n[nH]c3c2CN(C(=O)N[C@H](CN(C)C)c2ccccc2)C3(C)C)c2sccc2n1
Method in brief: as §1

[3] = compound: Cc1nc(Nc2ncc(C(=O)Nc3c(C)cccc3Cl)s2)cc(N2CCN(CCO)CC2)n1 [dasatinib]
Method in brief: as §1

[4] = compound: Cc1ncc(-c2ccnc(Nc3ccc(S(C)(=O)=O)cc3)n2)n1C(C)C
Method in brief: as §1

[5] = compound: Cn1cc(-c2ccc3c(c2)CCN3C(=O)Cc2cccc(C(F)(F)F)c2)c2c(N)ncnc21
Method in brief: as §1

[6] = compound: Cn1cc(CNCC2CCN(c3ncc(C(=O)NO)cn3)CC2)c2ccccc21 [quisinostat]
Method in brief: as §1

[7] = compound: Cn1cncc1[C@@](N)(c1ccc(Cl)cc1)c1ccc2c(c1)c(-c1cccc(Cl)c1)cc(=O)n2C [tipifarnib]
Method in brief: as §1

[8] = compound: NC(=O)Nc1cc(-c2cccc(F)c2)sc1C(=O)N[C@H]1CCCNC1
Method in brief: as §1

[9] = compound: NC(=O)c1cnc(N[C@@H]2CCCC[C@@H]2N)nc1Nc1cccc(-n2nccn2)c1
Method in brief: as §1

[10] = compound: NC1(c2ccc(-c3nc4ccn5c(=O)[nH]nc5c4cc3-c3ccccc3)cc2)CCC1
Method in brief: as §1

[11] = compound: NCC(=O)Nc1ccc(-n2nc(C(F)(F)F)cc2-c2ccc3c(ccc4ccccc43)c2)cc1
Method in brief: as §1

[12] = compound: O=C(CCCCCCC(=O)Nc1ccccc1)NO [vorinostat]
Method in brief: as §1

[13] = compound: O=C(O)c1ccc2c(c1)nc(Nc1cccc(Cl)c1)c1ccncc12 [silmitasertib]
Method in brief: as §1

[14] = compound: O=C1NC(=O)C(c2cnc3ccccn23)=C1c1cn2c3c(cc(F)cc13)CN(C(=O)N1CCCCC1)CC2
Method in brief: as §1

[15] = compound: c1cn2cc(-c3ccc4cn[nH]c4c3)nc(Nc3ccc(N4CCOCC4)cc3)c2n1 [entospletinib]
Method in brief: as §1

Measured: log2 fold change

TCAF2 (UniProt A6NFQ2)
inactive: [1] 0.051 | [2] 0.004 | [3] 0.001 | [4] 0.05 | [5] 0.042 | [6] -0.061 | [7] -0.037 | [8] 0.047 | [9] 0.041 | [10] -0.011 | [11] 0.019 | [13] 0 | [14] 0 | [15] -0.01
active: [12] -0.27

TPM4 (UniProt P67936)
UniProt P67936, sequence (P67936 whole entry, looked up): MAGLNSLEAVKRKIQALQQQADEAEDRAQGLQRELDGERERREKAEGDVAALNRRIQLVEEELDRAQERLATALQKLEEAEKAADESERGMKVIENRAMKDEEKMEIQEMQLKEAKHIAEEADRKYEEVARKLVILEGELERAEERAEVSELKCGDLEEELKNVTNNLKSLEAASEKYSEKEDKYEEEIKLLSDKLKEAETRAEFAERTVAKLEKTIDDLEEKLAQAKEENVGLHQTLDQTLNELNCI
inactive: [1] 0.028 | [2] -0.068 | [3] 0.058 | [4] -0.028 | [5] -0.01 | [6] 0 | [7] -0.004 | [8] -0.054 | [9] 0.007 | [10] -0.029 | [11] -0.001 | [12] 0.166 | [13] -0.018 | [14] -0.023 | [15] 0.048

TBRG4 (UniProt Q969Z0)
inactive: [1] -0.016 | [2] -0.03 | [3] -0.035 | [4] 0.007 | [5] 0.059 | [6] 0.004 | [7] -0.006 | [8] 0.038 | [9] 0.022 | [10] 0.019 | [11] 0.017 | [12] -0.238 | [13] 0.034 | [14] 0.008 | [15] 0.042

UBIAD1 (UniProt Q9Y5Z9)
inactive: [1] 0.14 | [2] -0.014 | [3] 0.117 | [4] 0.125 | [5] -0.014 | [6] 0.096 | [7] 0.04 | [8] -0.019 | [9] -0.034 | [10] -0.027 | [11] -0.061 | [12] 0.042 | [13] 0.04 | [14] 0.032 | [15] 0.058

TOPBP1 (UniProt Q92547)
active: [12] -0.387
inactive: [1] 0.013 | [2] -0.056 | [3] 0.003 | [4] 0.006 | [5] 0.02 | [6] -0.018 | [7] 0.049 | [8] -0.002 | [9] 0.039 | [10] -0.007 | [11] 0.032 | [13] 0.019 | [14] -0.074 | [15] 0.028

TUBB6 (UniProt Q9BUF5)
UniProt Q9BUF5, sequence (Q9BUF5 whole entry, looked up): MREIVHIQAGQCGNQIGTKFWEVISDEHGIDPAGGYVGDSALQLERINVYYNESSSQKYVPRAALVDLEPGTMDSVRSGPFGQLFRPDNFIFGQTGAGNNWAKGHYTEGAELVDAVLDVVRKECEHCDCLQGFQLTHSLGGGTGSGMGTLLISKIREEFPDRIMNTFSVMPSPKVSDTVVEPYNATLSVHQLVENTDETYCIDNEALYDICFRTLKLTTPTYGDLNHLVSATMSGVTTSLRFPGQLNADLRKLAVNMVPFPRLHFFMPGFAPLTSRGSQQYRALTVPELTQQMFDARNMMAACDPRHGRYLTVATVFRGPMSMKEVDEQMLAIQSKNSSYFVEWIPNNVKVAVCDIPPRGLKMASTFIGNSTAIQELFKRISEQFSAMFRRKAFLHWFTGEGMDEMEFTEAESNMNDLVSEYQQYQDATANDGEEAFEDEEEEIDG
active: [12] -0.558
inactive: [1] -0.002 | [2] -0.023 | [3] -0.031 | [4] 0.006 | [5] -0.006 | [6] -0.028 | [7] 0.021 | [8] 0.022 | [9] -0.001 | [10] 0.004 | [11] 0.013 | [13] 0.04 | [14] 0.013 | [15] 0.004

TEX30 (UniProt Q5JUR7)
active: [12] -0.534
inactive: [1] -0.036 | [2] 0.072 | [3] -0.109 | [4] 0.003 | [5] -0.004 | [6] 0.007 | [7] 0 | [8] 0.046 | [9] -0.017 | [10] -0.052 | [11] 0.035 | [13] 0.041 | [14] -0.006 | [15] 0.001

TPM4 isoform 2 (UniProt P67936)
inactive: [1] 0.052 | [2] -0.048 | [3] 0.059 | [4] 0.076 | [5] -0.011 | [6] 0.122 | [7] 0.024 | [8] -0.039 | [9] 0.029 | [10] 0.02 | [11] 0.02 | [12] 0.082 | [13] -0.016 | [14] -0.014 | [15] 0.02

TRA2A (UniProt Q13595)
active: [12] 0.568
inactive: [1] 0.098 | [2] -0.041 | [3] -0.08 | [4] -0.124 | [5] 0.077 | [6] -0.213 | [7] -0.114 | [8] -0.206 | [9] 0 | [10] -0.062 | [11] 0.009 | [13] -0.151 | [14] 0.005 | [15] -0.102

UBE4A isoform 2 (UniProt Q14139)
UniProt Q14139, sequence (Q14139 whole entry, looked up): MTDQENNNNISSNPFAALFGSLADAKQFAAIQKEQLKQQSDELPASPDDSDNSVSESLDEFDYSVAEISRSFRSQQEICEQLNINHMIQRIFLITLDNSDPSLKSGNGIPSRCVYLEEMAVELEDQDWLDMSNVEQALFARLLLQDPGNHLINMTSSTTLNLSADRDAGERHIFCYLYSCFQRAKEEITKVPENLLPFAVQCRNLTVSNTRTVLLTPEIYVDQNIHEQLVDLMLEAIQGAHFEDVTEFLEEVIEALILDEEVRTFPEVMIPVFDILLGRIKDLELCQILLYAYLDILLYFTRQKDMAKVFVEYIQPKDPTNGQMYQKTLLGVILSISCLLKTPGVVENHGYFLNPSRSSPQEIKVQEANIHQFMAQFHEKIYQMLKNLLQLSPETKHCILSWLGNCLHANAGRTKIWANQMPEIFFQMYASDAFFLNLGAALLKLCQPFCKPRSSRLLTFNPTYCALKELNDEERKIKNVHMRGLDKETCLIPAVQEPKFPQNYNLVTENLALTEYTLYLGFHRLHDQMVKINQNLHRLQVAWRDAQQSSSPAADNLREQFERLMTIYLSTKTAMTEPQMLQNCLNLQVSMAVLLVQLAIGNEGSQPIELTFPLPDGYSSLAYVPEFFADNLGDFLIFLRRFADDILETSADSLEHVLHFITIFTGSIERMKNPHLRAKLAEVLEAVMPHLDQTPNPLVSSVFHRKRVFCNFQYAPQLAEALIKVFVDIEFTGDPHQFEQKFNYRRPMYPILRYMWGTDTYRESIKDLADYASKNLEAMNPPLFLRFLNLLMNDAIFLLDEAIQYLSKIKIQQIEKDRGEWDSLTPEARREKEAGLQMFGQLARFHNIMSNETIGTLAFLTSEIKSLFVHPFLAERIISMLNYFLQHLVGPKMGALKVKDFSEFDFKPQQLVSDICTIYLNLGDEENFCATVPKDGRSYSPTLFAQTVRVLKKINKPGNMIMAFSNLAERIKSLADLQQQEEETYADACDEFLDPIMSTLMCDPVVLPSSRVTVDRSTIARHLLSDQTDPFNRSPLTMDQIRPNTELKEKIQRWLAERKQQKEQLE
inactive: [1] 0.023 | [2] -0.009 | [3] -0.075 | [4] -0.022 | [5] 0.026 | [6] -0.018 | [7] -0.003 | [8] 0.054 | [9] 0.002 | [10] 0.017 | [11] 0.007 | [13] 0.019 | [14] 0.029 | [15] 0.026
active: [12] -0.257

TRIM33 (UniProt H0Y612)
inactive: [1] -0.021 | [2] 0.153 | [3] 0.043 | [4] 0.138 | [5] -0.033 | [6] -0.238 | [7] -0.052 | [8] 0.069 | [9] -0.036 | [10] -0.106 | [11] -0.039 | [13] 0.061 | [14] 0.03 | [15] 0.084
active: [12] -0.335

TPX2 (UniProt Q9ULW0)
UniProt Q9ULW0, sequence (Q9ULW0 whole entry, looked up): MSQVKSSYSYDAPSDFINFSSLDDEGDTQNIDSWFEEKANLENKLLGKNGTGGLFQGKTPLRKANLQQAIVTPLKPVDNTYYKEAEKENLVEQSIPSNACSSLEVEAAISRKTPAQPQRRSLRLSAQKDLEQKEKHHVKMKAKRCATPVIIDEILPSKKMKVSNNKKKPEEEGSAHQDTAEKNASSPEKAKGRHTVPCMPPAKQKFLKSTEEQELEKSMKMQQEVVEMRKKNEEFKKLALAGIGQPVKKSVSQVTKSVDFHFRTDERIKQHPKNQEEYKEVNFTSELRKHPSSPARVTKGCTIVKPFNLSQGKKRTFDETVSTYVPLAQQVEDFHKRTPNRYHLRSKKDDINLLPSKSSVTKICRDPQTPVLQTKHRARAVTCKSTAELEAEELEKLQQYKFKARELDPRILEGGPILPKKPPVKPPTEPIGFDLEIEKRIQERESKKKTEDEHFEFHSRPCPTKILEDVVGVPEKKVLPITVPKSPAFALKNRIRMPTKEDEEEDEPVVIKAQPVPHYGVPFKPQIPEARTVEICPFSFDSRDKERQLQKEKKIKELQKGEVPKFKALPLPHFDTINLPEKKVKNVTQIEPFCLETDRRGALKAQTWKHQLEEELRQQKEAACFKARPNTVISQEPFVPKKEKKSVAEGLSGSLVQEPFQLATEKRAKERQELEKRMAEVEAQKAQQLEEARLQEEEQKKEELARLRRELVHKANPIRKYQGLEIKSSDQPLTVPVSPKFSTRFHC
inactive: [1] -0.001 | [2] 0.007 | [3] -0.002 | [4] 0.002 | [5] 0 | [6] -0.04 | [7] -0.007 | [8] -0.021 | [9] -0.02 | [10] -0.004 | [11] 0.003 | [13] -0.04 | [14] 0.009 | [15] 0.015
active: [12] -0.498

TRIM25 (UniProt Q14258)
UniProt Q14258, sequence (Q14258 whole entry, looked up): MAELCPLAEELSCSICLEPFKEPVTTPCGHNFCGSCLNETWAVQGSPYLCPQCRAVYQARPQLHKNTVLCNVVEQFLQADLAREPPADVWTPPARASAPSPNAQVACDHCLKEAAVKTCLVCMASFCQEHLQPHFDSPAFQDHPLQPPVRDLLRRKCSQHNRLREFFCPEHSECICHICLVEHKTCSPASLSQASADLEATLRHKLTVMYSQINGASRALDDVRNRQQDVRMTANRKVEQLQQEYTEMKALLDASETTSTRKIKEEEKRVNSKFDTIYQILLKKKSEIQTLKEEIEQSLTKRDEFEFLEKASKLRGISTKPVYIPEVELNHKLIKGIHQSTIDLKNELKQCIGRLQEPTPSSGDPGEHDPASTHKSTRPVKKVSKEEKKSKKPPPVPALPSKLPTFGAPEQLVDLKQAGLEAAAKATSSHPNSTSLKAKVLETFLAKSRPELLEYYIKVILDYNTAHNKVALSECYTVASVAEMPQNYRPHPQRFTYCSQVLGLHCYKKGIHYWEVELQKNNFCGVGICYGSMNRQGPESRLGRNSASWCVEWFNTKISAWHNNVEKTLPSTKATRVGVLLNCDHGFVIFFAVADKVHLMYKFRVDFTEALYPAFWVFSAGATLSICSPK
active: [12] -0.59
inactive: [1] 0.014 | [2] 0.027 | [3] -0.003 | [4] -0.001 | [5] -0.002 | [6] 0.002 | [7] -0.001 | [8] -0.001 | [9] -0.019 | [10] 0.023 | [11] 0.013 | [13] -0.046 | [14] -0.018 | [15] 0.011

TBL3 (UniProt Q12788)
UniProt Q12788, sequence (Q12788 whole entry, looked up): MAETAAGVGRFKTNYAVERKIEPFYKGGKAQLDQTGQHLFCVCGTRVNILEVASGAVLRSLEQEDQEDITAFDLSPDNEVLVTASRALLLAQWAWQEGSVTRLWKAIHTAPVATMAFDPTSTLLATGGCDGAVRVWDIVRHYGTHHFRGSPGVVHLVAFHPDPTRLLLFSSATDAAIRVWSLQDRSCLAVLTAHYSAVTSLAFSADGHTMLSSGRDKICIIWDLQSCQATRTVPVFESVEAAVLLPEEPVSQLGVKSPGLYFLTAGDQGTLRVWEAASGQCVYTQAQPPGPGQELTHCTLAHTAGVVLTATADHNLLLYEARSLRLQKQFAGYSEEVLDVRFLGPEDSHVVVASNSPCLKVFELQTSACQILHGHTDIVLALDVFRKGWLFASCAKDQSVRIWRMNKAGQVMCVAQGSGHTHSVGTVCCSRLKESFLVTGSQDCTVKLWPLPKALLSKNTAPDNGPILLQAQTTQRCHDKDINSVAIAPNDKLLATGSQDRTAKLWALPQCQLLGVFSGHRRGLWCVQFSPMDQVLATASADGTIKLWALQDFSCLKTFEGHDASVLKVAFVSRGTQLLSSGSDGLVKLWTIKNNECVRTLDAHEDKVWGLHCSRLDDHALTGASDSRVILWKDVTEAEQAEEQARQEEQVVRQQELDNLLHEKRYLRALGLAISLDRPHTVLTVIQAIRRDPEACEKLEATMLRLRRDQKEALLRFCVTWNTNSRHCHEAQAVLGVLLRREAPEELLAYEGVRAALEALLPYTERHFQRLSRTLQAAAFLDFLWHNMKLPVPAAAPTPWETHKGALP
active: [12] -0.263
inactive: [1] -0.009 | [2] 0.025 | [3] -0.013 | [4] 0.016 | [5] 0.011 | [6] -0.046 | [7] 0.008 | [8] 0.056 | [9] -0.032 | [10] -0.052 | [11] 0.015 | [13] -0.011 | [14] -0.001 | [15] -0.023

TRMT12 (UniProt Q53H54)
UniProt Q53H54, sequence (Q53H54 whole entry, looked up): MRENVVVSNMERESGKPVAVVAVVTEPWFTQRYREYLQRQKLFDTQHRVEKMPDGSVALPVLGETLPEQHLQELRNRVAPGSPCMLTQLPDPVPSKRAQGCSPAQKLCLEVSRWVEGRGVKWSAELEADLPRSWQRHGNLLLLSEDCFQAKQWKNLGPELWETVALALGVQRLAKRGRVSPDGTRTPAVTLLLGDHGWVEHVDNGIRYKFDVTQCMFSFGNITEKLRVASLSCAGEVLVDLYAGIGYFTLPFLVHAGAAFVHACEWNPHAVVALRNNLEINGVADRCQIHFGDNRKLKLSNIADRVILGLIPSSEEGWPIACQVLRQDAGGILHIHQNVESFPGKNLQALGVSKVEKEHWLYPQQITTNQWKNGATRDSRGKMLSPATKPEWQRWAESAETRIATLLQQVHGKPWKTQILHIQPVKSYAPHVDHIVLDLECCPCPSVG
inactive: [1] -0.02 | [2] -0.005 | [3] -0.032 | [4] 0.062 | [5] -0.017 | [6] -0.074 | [7] -0.007 | [8] 0.117 | [9] -0.009 | [10] 0.004 | [11] 0.045 | [13] -0.039 | [14] -0.043 | [15] -0.125
active: [12] -0.35

THADA (UniProt Q6YHU6)
inactive: [1] 0.009 | [2] 0.012 | [3] -0.048 | [4] 0.008 | [5] 0.027 | [6] -0.115 | [7] -0.011 | [8] 0.053 | [9] 0.007 | [10] 0.002 | [11] 0.009 | [13] 0.013 | [14] 0.015 | [15] 0.006
active: [12] -0.456

TRIM65 (UniProt Q6PJ69)
inactive: [1] -0.025 | [2] -0.008 | [3] -0.059 | [4] -0.021 | [5] 0.005 | [6] -0.016 | [7] -0.004 | [8] 0 | [9] 0.08 | [10] -0.017 | [11] 0.018 | [12] -0.094 | [13] -0.006 | [14] 0.002 | [15] -0.009

TNIK isoform 4 (UniProt Q9UKE5)
active: [8] 0.483
inactive: [1] -0.019 | [2] 0.087 | [3] 0.203 | [4] 0.11 | [5] -0.011 | [6] -0.198 | [7] -0.022 | [9] 0.08 | [10] -0.021 | [11] -0.019 | [12] -0.135 | [13] 0.004 | [14] -0.114 | [15] 0.208

TPM1 isoform 4 (UniProt P09493)
UniProt P09493, sequence (P09493 whole entry, looked up): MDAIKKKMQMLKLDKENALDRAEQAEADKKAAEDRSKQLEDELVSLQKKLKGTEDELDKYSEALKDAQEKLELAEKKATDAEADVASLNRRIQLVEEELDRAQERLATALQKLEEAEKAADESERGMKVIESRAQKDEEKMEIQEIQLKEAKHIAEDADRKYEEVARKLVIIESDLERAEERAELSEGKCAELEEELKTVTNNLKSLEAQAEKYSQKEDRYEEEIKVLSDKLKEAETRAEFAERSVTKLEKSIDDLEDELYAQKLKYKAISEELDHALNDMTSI
inactive: [1] 0.02 | [2] 0 | [3] 0.004 | [4] -0.031 | [5] 0.004 | [6] 0.023 | [7] -0.008 | [8] -0.016 | [9] -0.018 | [10] -0.019 | [11] -0.053 | [12] 0.052 | [13] -0.03 | [14] -0.041 | [15] 0.006

UBE2H (UniProt P62256)
UniProt P62256, sequence (P62256 whole entry, looked up): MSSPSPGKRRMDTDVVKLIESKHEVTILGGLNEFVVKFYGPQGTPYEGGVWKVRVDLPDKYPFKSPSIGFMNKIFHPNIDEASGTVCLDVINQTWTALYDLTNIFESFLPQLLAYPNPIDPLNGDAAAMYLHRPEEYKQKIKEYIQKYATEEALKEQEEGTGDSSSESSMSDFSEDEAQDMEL
inactive: [1] -0.021 | [2] -0.041 | [3] 0.046 | [4] 0.02 | [5] 0.021 | [6] -0.015 | [7] -0.049 | [8] 0.014 | [9] 0.005 | [10] -0.041 | [11] 0.023 | [12] 0.093 | [13] -0.003 | [14] -0.003 | [15] -0.012

TTC12 isoform 2 (UniProt Q9H892)
inactive: [1] -0.128 | [2] -0.073 | [3] -0.143 | [4] 0.018 | [5] 0.004 | [6] 0.033 | [7] 0.075 | [8] 0.007 | [9] -0.041 | [10] -0.073 | [11] -0.01 | [12] -0.163 | [13] 0.078 | [14] -0.058 | [15] -0.03
